Data: PubChem BioAssay AID1159580 (chemical genetic matrix, 2015)
Values joined by “and” are separate entries in the source; they are usually repeats but may differ in a detail not shown here. Equal entries are not always repeated. The campaign covered roughly 5,500 compounds. About 2,000 (36%) were called active. Roughly 18% stayed inconclusive and do not appear here. Rule as the data show it: active = normalized growth mostly below about 0.91 (no sharp cut-off); inconclusive = no clear call, values can overlap the other calls; inactive = mostly above about 0.92. The list shows a part of the results.

Assay: chemical genetic growth profiling, strain panel (AID 1159580);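 also: tested at 20 µM; growth read once vehicle control cultures reached saturation at 30 °C; 1 = growth at the plate median or of vehicle wells; lower values mean less growth of the strain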
Conditions: S. cerevisiae deletion strains, growth OD

Measured: normalized growth

N[C@@H](Cc1ccc(O)c(O)c1)C(=O)O
inactive: locus YAL013W, strain DEP1, active compounds read low 0.999 | locus YAL021C, strain ccr4, active compounds read low 1 | locus YAL026C, strain drs2, active compounds read low 0.989 | locus YAL030W, strain snc1, active compounds read low 1 | locus YBL061C, strain skt5, active compounds read low 1.01 | locus YBR009C, strain hhf1, active compounds read low 0.982 | locus YBR021W, strain FUR4, active compounds read low 1.14 | locus YBR023C, strain chs3, active compounds read low 1 | locus YBR171W, strain sec66, active compounds read low 0.997 | locus YBR229C, strain ROT2, active compounds read low 1.01 | locus YBR231C, strain swc5, active compounds read low 1 | locus YBR279W, strain paf1, active compounds read low 1 | locus YCL011C, strain gbp2, active compounds read low 1 | locus YCL016C, strain dcc1, active compounds read low 0.997 | locus YCL029C, strain bik1, active compounds read low 0.998 | locus YCL061C, strain MRC1, active compounds read low 0.998 | locus YCL069W, strain vba3, active compounds read low 1 | locus YCR088W, strain abp1, active compounds read low 0.999 | locus YDL005C, strain med2, active compounds read low 0.994 | locus YDL035C, strain GPR1, active compounds read low 0.976 | locus YDL040C, strain nat1, active compounds read low 0.998 | locus YDL074C, strain BRE1, active compounds read low 0.969 | locus YDL101C, strain DUN1, active compounds read low 0.993 | locus YDL134C, strain PPH21, active compounds read low 0.997 | locus YDL185W, strain tfp1, active compounds read low 0.955 | locus YDL192W, strain arf1, active compounds read low 0.991 | locus YDR001C, strain nth1, active compounds read low 1 | locus YDR069C, strain doa4, active compounds read low 1 | locus YDR101C, strain arx1, active compounds read low 1 | locus YDR137W, strain rgp1, active compounds read low 1.01 | locus YDR150W, strain NUM1, active compounds read low 0.947 | locus YDR159W, strain sac3, active compounds read low 0.995 | locus YDR162C, strain NBP2, active compounds read low 0.968 | locus YDR195W, strain ref2 0.962 | locus YDR297W, strain sur2, active compounds read low 1.01 | locus YDR318W, strain mcm21, active compounds read low 0.987 | locus YDR334W, strain swr1, active compounds read low 1 | locus YDR335W, strain msn5, active compounds read low 0.997 | locus YDR388W, active compounds read low 1.01 | locus YDR392W, strain spt3, active compounds read low 0.885 | locus YDR502C, strain sam2, active compounds read low 0.999 | locus YEL003W, strain gim4, active compounds read low 0.999 | locus YEL037C, strain rad23, active compounds read low 1 | locus YEL061C, strain CIN8 (second series), active compounds read low 0.999 | locus YEL061C, strain CIN8, active compounds read low 0.998 | locus YER015W, strain faa2, active compounds read low 1.01 | locus YER016W, strain bim1, active compounds read low 0.995 | locus YER110C, active compounds read low 0.993 | locus YER111C, strain swi4, active compounds read low 0.995 | locus YER155C, strain BEM2 (second series), active compounds read low 0.988 | locus YER155C, strain BEM2, active compounds read low 1.02 | locus YER167W, strain BCK2, active compounds read low 0.989 | locus YFR010W, strain ubp6, active compounds read low 0.999 | locus YGL078C, strain dbp3, active compounds read low 0.986 | locus YGL086W, strain mad1, active compounds read low 0.98 | locus YGL167C, strain pmr1, active compounds read low 0.994 | locus YGL173C, strain kem1, active compounds read low 1 | locus YGL227W, strain vid30, active compounds read low 0.986 | locus YGL240W, strain doc1, active compounds read low 0.986 | locus YGL248W, strain PDE1, active compounds read low 0.989 | locus YGL253W, strain hxk2, active compounds read low 1 | locus YGR078C, strain PAC10, active compounds read low 0.932 | locus YGR135W, strain pre9, active compounds read low 0.996 | locus YGR229C, strain SMI1, active compounds read low 0.928 | locus YGR252W, strain gcn5, active compounds read low 1.03 | locus YHR013C, strain ard1, active compounds read low 0.943 | locus YHR027C, strain rpn1, active compounds read low 1.01 | locus YHR030C, strain SLT2, active compounds read low 0.997 and 0.962 | locus YHR079C, strain IRE1 (second series), active compounds read low 0.995 | locus YHR079C, strain IRE1, active compounds read low 0.951 | locus YHR094C, strain hxt1, active compounds read low 0.988 | locus YHR129C, strain ARP1, active compounds read low 0.991 | locus YHR142W, strain chs7, active compounds read low 1.01 | locus YHR200W, strain rpn10, active compounds read low 0.992 | locus YIL066C, strain RNR3, active compounds read low 0.928 | locus YIL073C, strain SPO22, active compounds read low 0.866 | locus YIL125W, strain kgd1, active compounds read low 0.984 | locus YIR030C, strain dcg1, active compounds read low 1 | locus YJL092W, strain hpr5, active compounds read low 0.991 | locus YJL095W, strain BCK1 (second series), active compounds read low 1 | locus YJL095W, strain BCK1, active compounds read low 1.01 and 0.968 | locus YJL115W, strain asf1, active compounds read low 1 | locus YJL129C, strain trk1, active compounds read low 1 | locus YJL134W, strain LCB3, active compounds read low 0.99 | locus YJL154C, strain vps35, active compounds read low 1 | locus YJL164C, strain tpk1, active compounds read low 1 | locus YJL166W, strain qcr8, active compounds read low 0.997 | locus YJL168C, strain set2, active compounds read low 1.01 | locus YJL187C, strain SWE1 (second series), active compounds read low 0.984 | locus YJL187C, strain SWE1, active compounds read low 1 | locus YJR043C, strain POL32, active compounds read low 0.996 | locus YJR066W, strain TOR1, active compounds read low 0.928
